The text below walks through data of the supplement of paper PMC4723716.

± gives the uncertainty stated by the source. Whole data set: some 9,900 compounds, median “viability index relative to DMSO control” near 1, cut for the lowest 2% near 0.85. Only a selection was taken, and the lowest values are over-represented in it overall.

The subject of the assay is Plasmodium falciparum NF54 stage V gametocytes. In words: viability index relative to DMSO control (fraction); higher = less gametocyte killing. The conditions noted are these: 2.5 µM, incubation time: 72 h. On the procedure:
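Broad DOS informer set and blood-stage-active DOS compounds screened in duplicate at 2.5 µM against P. falciparum NF54 stage V gametocytes with the serum-free one-step SaLSSA (1536-well): 72 h at 37 °C under low oxygen, then saponin lysis and MitoTracker Red CMXRos staining, with high-content imaging. Viability index = viable-object count divided by the plate mean of DMSO wells (0 = killed, about 1 = inactive).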

The mark [1] stands for this setting: library set: Broad Institute DOS.
The mark [2] stands for this setting: library set: Broad Institute Blood Stage.

For `COc1ccc2c3c([nH]c2c1)[C@H](CO)N(Cc1nccs1)C[C@]31CCN(Cc2cccnc2)CC1`, under setting [1], the viability index stood at 0.946 ± 0.081.
Under setting [1], `N#Cc1ccc(-c2ccc([C@H]3[C@@H]4CN(C(=O)c5cccnc5)C[C@H]3N4)cc2)cc1` yielded a viability index of 1.15 ± 0.046.
The same measure, in the same setting: to `C[C@@H]1CN([C@@H](C)CO)C(=O)c2c(c3ccccc3n2C)-c2ccccc2CO[C@@H]1CN(C)S(=O)(=O)c1ccc([N+](=O)[O-])cc1` belongs 0.998 ± 0.098; to `C[C@H](CO)N1C[C@H](C)[C@H](CN(C)Cc2ccc(-c3ccccc3)cc2)Oc2c(NS(C)(=O)=O)cccc2C1=O`, 0.827 ± 0.011.
The same measure, in the same setting: to `COc1ccc2c3c([C@H](CO)N(C[C@]33CN(C3)C(=O)c3cccc(F)c3)C(=O)c3cccc(F)c3)n(C)c2c1` belongs 1.04 ± 0.047.
Still for that read-out and setting: to `COc1cccc(-c2ccc3n(c2=O)C[C@@H]2[C@@H](CO)[C@H](C(=O)N(C)C)[C@H]3N2C(=O)c2ccccn2)c1` belongs 1.04 ± 0.017; to `N#C[C@@H]1[C@H](c2ccccc2-c2cccc(F)c2)[C@H](CO)N1C(=O)CN1CCOCC1`, 1.15 ± 0.068; to `C[C@@H]1CN([C@@H](C)CO)C(=O)c2cccc(NC(=O)c3ccc(-c4nccs4)cc3)c2O[C@H]1CN(C)C(=O)Nc1ccc(C(F)(F)F)cc1`, 1.011 ± 0.0069.
Consider `C[C@H](CO)N1C[C@H](C)[C@H](CN(C)C(=O)Nc2cccc3ccccc23)Oc2ncccc2C1=O`, for which, under setting [1], the viability index was 0.826 ± 0.021.
The same measure, in the same setting: to `C[C@@H]1CN([C@@H](C)CO)C(=O)CCCn2nncc2CO[C@H]1CN(C)S(=O)(=O)c1cn(C)cn1` belongs 1.07 ± 0.065; to `CC(C)NC(=O)Nc1cccc2c1O[C@@H](CN(C)C(=O)Nc1ccccc1)[C@@H](C)CN([C@@H](C)CO)C2=O`, 1.04 ± 0.011.
As for `Cc1noc(C)c1S(=O)(=O)N(C)C[C@@H]1Oc2c(NC(=O)c3ccc(-c4nccs4)cc3)cccc2C(=O)N([C@@H](C)CO)C[C@H]1C`, the viability index under setting [1] was 0.828 ± 0.018.
Same read-out and setting: to `CC(C)C#Cc1ccc([C@@H]2[C@@H](CO)N3C(=O)CN(C(=O)Cc4ccccc4)C[C@@H]23)cc1` belongs 1.07 ± 0.047; to `COC(=O)C[C@H]1CC[C@@H]2[C@H](COc3ccc(NC(=O)Nc4cccc(C#N)c4)cc3C(=O)N2C)O1`, 1.1 ± 0.091; to `COc1ccc2c3c([nH]c2c1)[C@@H](CO)N(Cc1nccs1)C[C@]31CCN(Cc2cccnc2)CC1`, 0.98 ± 0.062.
On the same count and under the same terms, to `C[C@H]1CN([C@@H](C)CO)C(=O)Cc2cc(NC(=O)CCC(F)(F)F)ccc2O[C@H]1CN(C)CC1CC1` belongs 1.0278 ± 0.00041.
Still for that read-out and setting: to `CN1[C@@H]2CN(C(=O)C3CCCCC3)c3ccccc3[C@@H]2[C@@H]1CO` belongs 1.06 ± 0.063.
On to `C/C=C/c1ccc([C@@H]2[C@@H](CO)N3C(=O)CN(S(=O)(=O)c4ccccc4)C[C@@H]23)cc1`, for which the viability index under setting [1] came to 0.777 ± 0.16.
Under setting [1], `CN(C)C(=O)c1cccc(-c2ccc3c(c2)[C@@H]2[C@@H](CCN2C(=O)Cc2ccccc2)[C@@H](CO)N3)c1` displayed a viability index of 1.04 ± 0.025.
Still for that read-out and setting: to `COc1ccccc1-c1ccc2c(c1)[C@H]1[C@H](CCN1C(=O)C1CCC1)[C@@H](CO)N2` belongs 0.865 ± 0.097.
Still for that read-out and setting: the result for `COc1ccc2c3c([C@@H](CO)NC[C@]33CCN(Cc4ccncc4)CC3)n(C)c2c1` reads 1.01 ± 0.045.
`COc1ccc([C@H]2C/C=C/C[C@H](C)Oc3ccccc3C(=O)N(C)[C@@H](Cc3ccccc3)C(=O)N2)c(OC)c1.COc1ccc([C@H]2C/C=C\C[C@H](C)Oc3ccccc3C(=O)N(C)[C@@H](Cc3ccccc3)C(=O)N2)c(OC)c1` came in with a viability index under setting [1] of 0.861 ± 0.046.
The same measure, in the same setting: to `C/C=C/c1ccc([C@@H]2[C@H](CO)N3CCCCN(S(=O)(=O)c4ccc(OC)cc4)C[C@@H]23)cc1` belongs 1.03 ± 0.014; to `CC(C)C#Cc1ccc([C@@H]2[C@H](CO)N3C(=O)CN(C(=O)Cc4ccccc4)C[C@@H]23)cc1`, 1.1 ± 0.016.
Regarding `COc1ccc2c3c([C@@H](CO)N(Cc4cc(OC)cc(OC)c4)C[C@]33CN(C3)C(=O)CN3CCOCC3)n(C)c2c1`, the viability index under setting [1] worked out at 0.879 ± 0.02.
The same measure, in the same setting: the result for `O=C(C[C@@H]1CC[C@@H]2[C@H](COC[C@@H](O)CN2C(=O)c2ccncc2)O1)NCc1cc(F)cc(F)c1` reads 1.05 ± 0.12.
`C/C=C/c1ccc([C@H]2[C@@H](CO)N(CC3CCCCC3)[C@@H]2CNC(C)C)cc1` yielded a viability index under setting [2] of 0.565 ± 0.068.
As to `C[C@@H]1CN([C@H](C)CO)C(=O)c2cccc(NC(=O)NC3CCCCC3)c2O[C@H]1CN(C)Cc1ccc(C(F)(F)F)cc1`, under setting [1], the viability index came out at 1.01 ± 0.083.
The compound `C[C@@H]1CN([C@@H](C)CO)C(=O)c2cc(NS(=O)(=O)c3cccs3)ccc2O[C@@H](C)CCCCO[C@H]1CN(C)C(=O)c1ccncc1` registered a viability index under setting [1] of 1.07 ± 0.045.
On the same count and under the same terms, to `C[C@H](CO)N1C[C@H](C)[C@@H](CN(C)S(=O)(=O)c2ccccc2F)Oc2ncc(/C=C/c3ccccc3)cc2C1=O` belongs 1.05 ± 0.049; to `O=C(c1ccccn1)N1CC2(C1)[C@@H](c1ccccc1)[C@@H](CO)N2C(=O)C1CCCCC1`, 1.041 ± 0.0089; to `CO[C@@H]1CN(C)C(=O)c2ccc(NC(=O)C3CC3)cc2OC[C@@H](C)N(C(C)=O)C[C@@H]1C`, 1.02 ± 0.042.
With `O=C(c1ccccc1F)N1CC(=O)N2[C@H](C1)[C@@H](c1ccc(-c3ccc(F)cc3)cc1)[C@@H]2CO`, the viability index under setting [2] came to 0.86 ± 0.04.
On the same count and under the same terms, to `C[C@H]1CN([C@@H](C)CO)C(=O)c2c(c3ccccc3n2C)-c2ccccc2CO[C@H]1CN(C)S(=O)(=O)c1ccc(C(F)(F)F)cc1` belongs 0.705 ± 0.04.
`C/C=C/c1ccc([C@H]2[C@@H](CO)N(C(=O)C3CC3)[C@H]2CNC(=O)NC(C)C)cc1` yielded a viability index under setting [1] of 0.989 ± 0.018.
The compound `COc1ccc2c3c([nH]c2c1)[C@H](CO)N(Cc1ccc(Cl)cc1)C[C@]31CN(C1)S(C)(=O)=O` returned a viability index under setting [1] of 0.931 ± 0.066.
`C[C@@H]1CCCCO[C@@H](CN(C)C(=O)CCC(F)(F)F)[C@H](C)CN([C@@H](C)CO)C(=O)c2cc(NC(=O)C3CCCCC3)ccc2O1`: under setting [1], the viability index was 1.13 ± 0.072.
On the same count and under the same terms, to `C/C=C/c1cccc(-c2nc(C(=O)Nc3nccs3)cc3c2[C@@H](CCO)N(C(=O)NC(C)C)C3)c1` belongs 0.867 ± 0.035; to `N#C[C@H]1[C@@H](c2ccc(-c3cccc(F)c3)cc2)[C@H](CO)N1C(=O)NC1CCCC1`, 1.055 ± 0.0015.
For `O=C(O)C[C@H]1C[C@H]2c3cc(NC(=O)Nc4ccc(C(F)(F)F)cc4)ccc3O[C@H]2[C@@H](CO)O1`, the viability index under setting [1] was 1.06 ± 0.041.
The same measure, in the same setting: the result for `C[C@H]1CN([C@@H](C)CO)C(=O)c2ccccc2-c2ccccc2CO[C@H]1CN(C)Cc1cccc(C(=O)O)c1` reads 0.958 ± 0.034; that for `COc1ccc2c3c([nH]c2c1)[C@H](CO)N(Cc1ccc(Cl)cc1)C[C@]31CCN(Cc2nccs2)CC1`, 0.884 ± 0.047; that for `C[C@@H]1C/C=C/C[C@H](c2cccc(Cl)c2)NC(=O)[C@@H](Cc2ccccc2)N(C)C(=O)c2ccccc2O1.C[C@@H]1C/C=C\C[C@H](c2cccc(Cl)c2)NC(=O)[C@@H](Cc2ccccc2)N(C)C(=O)c2ccccc2O1`, 0.9516 ± 0.0088.
In the case of `COC(=O)C[C@@H]1CC[C@H]2[C@@H](COc3ccc(NS(=O)(=O)c4ccc(C)cc4)cc3C(=O)N2C)O1`, the viability index under setting [1] was 1.07 ± 0.083.
`O=C(C1CC1)N1C[C@@H]2N[C@H](C1)[C@@H]2c1ccc(-c2ccccc2F)cc1`: under setting [2], the viability index came to 0.988 ± 0.046.
Compound `O=C(N[C@H]1C=C[C@@H](CC(=O)N2CCN(c3ccccc3)CC2)O[C@H]1CO)c1ccccc1` showed a viability index under setting [1] of 1.04 ± 0.087.
Under setting [1], `COc1ccc(S(=O)(=O)Nc2cccc3c2O[C@@H](CN(C)CC2CCCCC2)[C@H](C)CN([C@H](C)CO)C3=O)cc1` registered a viability index of 0.958 ± 0.094.
Consider `N#C[C@@H]1[C@@H](c2ccc(C#CC3(O)CCCC3)cc2)[C@@H](CO)N1C(=O)C1CCCCC1`, for which the viability index under setting [1] is 1.11 ± 0.019.
Same read-out and setting: to `C[C@H](CO)N1C[C@H](C)[C@@H](CN(C)C(=O)Nc2ccc(-c3ccccc3)cc2)OCc2ccccc2-c2ccccc2C1=O` belongs 1.019 ± 0.0076.
Same read-out and setting: the result for `COCC#Cc1ccc([C@H]2[C@H]3CN(C(=O)C4CCCCC4)CC(=O)N3[C@H]2CO)cc1` reads 1.01 ± 0.034.
`CN1CCN(C(=O)C[C@@H]2CC[C@H]3[C@H](COc4ccc(NC(=O)C5CCOCC5)cc4C(=O)N3C)O2)CC1`: under setting [1], the viability index was determined as 1.05 ± 0.029.
On the same count and under the same terms, the result for `CC(C)C#Cc1ccc([C@@H]2[C@@H](CO)N3C(=O)CN(C(=O)Cc4ccccc4)C[C@H]23)cc1` reads 1.04 ± 0.039.
On the same count and under the same terms, to `O=C(C[C@@H]1CC[C@H]2NC[C@@H](O)COC[C@@H]2O1)NCc1ccc2c(c1)OCO2` belongs 1.07 ± 0.015.
On the same count and under the same terms, to `CNC[C@H]1Oc2ccc(NS(=O)(=O)c3ccc(OC)cc3)cc2C(=O)N([C@H](C)CO)C[C@H]1C` belongs 1.01 ± 0.079.
Turning to `COc1ccc(NC(=O)Nc2cccc3c2O[C@@H](CN(C)Cc2ccc(C(=O)O)cc2)[C@H](C)CN([C@@H](C)CO)C3=O)cc1`, the viability index under setting [1] came to 0.978 ± 0.065.
As for `CCNC(=O)C[C@@H]1CC[C@H]2[C@@H](COC[C@H](O)CN2C(=O)c2ccccn2)O1`, the viability index under setting [1] came out at 1.14 ± 0.062.
Same read-out and setting: to `C[C@H]1CN([C@@H](C)CO)C(=O)CCCn2nncc2CO[C@@H]1CN(C)Cc1ccccc1C(=O)O` belongs 1.04 ± 0.031; to `Cc1noc(C)c1S(=O)(=O)N(C)C[C@H]1OCc2ccccc2-c2c(n(C)c3ccccc23)C(=O)N([C@H](C)CO)C[C@H]1C`, 0.948 ± 0.025; to `CN1C(=O)c2cc(NC(=O)c3cnccn3)ccc2OC[C@H]2O[C@H](CC(=O)NCC3CCCCC3)CC[C@@H]21`, 0.959 ± 0.028.
Same read-out and setting: the result for `COc1ccc(NC(=O)N(C)C[C@@H]2Oc3c(NC(=O)CCCCCC(=O)Nc4ccccc4N)cccc3C(=O)N([C@@H](C)CO)C[C@@H]2C)cc1` reads 0.943 ± 0.058; that for `O=C(CC1CC1)N1CC[C@@H]2[C@H]1c1cc(-c3ccc(F)cc3)ccc1N[C@@H]2CO`, 1.046 ± 0.009; that for `C[C@@H]1CCCCO[C@@H](CN(C)S(=O)(=O)c2ccc(F)cc2)[C@H](C)CN([C@@H](C)CO)C(=O)c2cc(N(C)C)ccc2O1`, 1.05 ± 0.092.
On the same count and under the same terms, the result for `N#C[C@@H]1[C@H](c2ccc(-c3cccc(F)c3)cc2)[C@H](CO)N1C(=O)NC1CCCC1` reads 0.743 ± 0.059; that for `C[C@@H]1CN([C@@H](C)CO)C(=O)c2ccccc2-c2ccccc2CO[C@@H]1CN(C)C(=O)Nc1cccc(Cl)c1Cl`, 0.946 ± 0.053.
With `O=C(C[C@H]1CC[C@@H]2[C@H](COC[C@H](O)CN2Cc2ccc3c(c2)OCO3)O1)N1CCCCC1`, the viability index under setting [1] turned out to be 1.01 ± 0.072.
`COc1ccc2c3c([C@@H](CO)N(C[C@]33CN(C3)C(=O)c3cccc(F)c3)C(=O)c3cccc(F)c3)n(C)c2c1` gave a viability index under setting [1] of 0.848 ± 0.02.
Under setting [1], `CC(C)NC(=O)N1Cc2cc(C(=O)NC3Cc4ccccc4C3)nc(-c3cccc(-c4cccnc4)c3)c2[C@H]1CCO` came in with a viability index of 0.764 ± 0.091.
Compound `C[C@@H]1CCCCO[C@@H](CN(C)CC2CCCCC2)[C@H](C)CN([C@@H](C)CO)C(=O)c2cc(NS(C)(=O)=O)ccc2O1` had a viability index under setting [1] of 1.08 ± 0.061.
The same measure, in the same setting: the result for `O=C(Nc1cccc(F)c1)N1CCCCN2[C@H](CO)[C@H](c3ccc(C#Cc4cccnc4)cc3)[C@H]2C1` reads 0.848 ± 0.034.
Under setting [1], `N#C[C@H]1[C@H](c2ccc(C#Cc3ccccc3F)cc2)[C@@H](CO)N1C(=O)c1cccnc1` returned a viability index of 1.02 ± 0.033.
`CCCN(C)C[C@H]1Oc2cc(/C=C/c3ccccc3)ccc2S(=O)(=O)N([C@H](C)CO)C[C@@H]1C` yielded a viability index under setting [1] of 1.02 ± 0.016.
The same measure, in the same setting: to `Cc1noc(C)c1S(=O)(=O)Nc1ccc2c(c1)C(=O)N([C@H](C)CO)C[C@@H](C)[C@H](CN(C)Cc1ccc(C(=O)O)cc1)OCCCC[C@@H](C)O2` belongs 1.07 ± 0.12.
